Measured values as given in PMC7862700, “An all-to-all approach to the identification of sequence-specific readers for epigenetic DNA modifications on cytosine”.

Columns and labels:
Experiment in all cases: DAPPL (digital affinity profiling via proximity ligation, sequencing); 10 mM Tris-HCl pH 7.5, 50 mM NaCl, 1 mM DTT, 4% glycerol, room temperature, 30 min; GST-TFs on glutathione beads, 16-mer random dsDNA library, 0.1% formaldehyde crosslink after washing; high values mean tight binding
Settings in all cases: protein: recombinant; tags: N-terminal GST; dsDNA, one strand shown
[1] = target: T1, FLI1 (Homo sapiens, UniProt Q01543 1-452)
T1 sequence: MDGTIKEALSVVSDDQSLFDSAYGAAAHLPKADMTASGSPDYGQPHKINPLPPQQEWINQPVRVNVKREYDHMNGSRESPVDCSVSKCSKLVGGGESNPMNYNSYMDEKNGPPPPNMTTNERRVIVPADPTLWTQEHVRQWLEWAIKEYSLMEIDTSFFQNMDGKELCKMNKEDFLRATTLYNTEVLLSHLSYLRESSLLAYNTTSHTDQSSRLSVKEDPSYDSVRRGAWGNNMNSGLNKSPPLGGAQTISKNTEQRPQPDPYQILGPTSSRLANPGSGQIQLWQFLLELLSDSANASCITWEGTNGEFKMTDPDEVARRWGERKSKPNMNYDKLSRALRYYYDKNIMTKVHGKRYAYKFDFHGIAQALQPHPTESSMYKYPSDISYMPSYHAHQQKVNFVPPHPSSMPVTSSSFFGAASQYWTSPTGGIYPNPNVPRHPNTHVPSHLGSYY
How it was run: (§1)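 Beads coated with glutathione captured GST-fused human transcription factors that had been expressed in yeast, and the factors were then given DNA barcodes and pooled with a tag-only sample. The pools were incubated with 200 nmole of a random double-stranded 16-mer DNA library in Tris/NaCl/DTT/glycerol buffer for 30 min at room temperature, washed, crosslinked with 0.1% formaldehyde and proximity-ligated with BsaI/T4 ligase at 37 °C for 1 h. PCR amplification and Illumina NextSeq500 sequencing came last. Binding signal is each hexamer's read frequency for a factor divided by its frequency for the tag-only sample.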

[2] = target: T2, ELK1 (Homo sapiens, UniProt P19419 1-428)
T2 sequence: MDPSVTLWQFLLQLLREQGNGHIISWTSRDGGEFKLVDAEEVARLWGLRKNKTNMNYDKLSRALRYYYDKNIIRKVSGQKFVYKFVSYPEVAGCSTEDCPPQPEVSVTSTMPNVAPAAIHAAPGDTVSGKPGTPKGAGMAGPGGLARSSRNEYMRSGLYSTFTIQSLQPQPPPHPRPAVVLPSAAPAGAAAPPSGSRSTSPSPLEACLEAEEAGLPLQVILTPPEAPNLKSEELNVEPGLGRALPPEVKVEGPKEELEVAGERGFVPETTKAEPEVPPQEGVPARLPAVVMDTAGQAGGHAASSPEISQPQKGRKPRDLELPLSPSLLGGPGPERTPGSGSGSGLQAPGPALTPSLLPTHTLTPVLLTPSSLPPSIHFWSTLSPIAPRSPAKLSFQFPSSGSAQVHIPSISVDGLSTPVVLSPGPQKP
How it was run: as §1

[3] = target: T3, GABPA (Homo sapiens, UniProt Q06546 1-454)
T3 sequence: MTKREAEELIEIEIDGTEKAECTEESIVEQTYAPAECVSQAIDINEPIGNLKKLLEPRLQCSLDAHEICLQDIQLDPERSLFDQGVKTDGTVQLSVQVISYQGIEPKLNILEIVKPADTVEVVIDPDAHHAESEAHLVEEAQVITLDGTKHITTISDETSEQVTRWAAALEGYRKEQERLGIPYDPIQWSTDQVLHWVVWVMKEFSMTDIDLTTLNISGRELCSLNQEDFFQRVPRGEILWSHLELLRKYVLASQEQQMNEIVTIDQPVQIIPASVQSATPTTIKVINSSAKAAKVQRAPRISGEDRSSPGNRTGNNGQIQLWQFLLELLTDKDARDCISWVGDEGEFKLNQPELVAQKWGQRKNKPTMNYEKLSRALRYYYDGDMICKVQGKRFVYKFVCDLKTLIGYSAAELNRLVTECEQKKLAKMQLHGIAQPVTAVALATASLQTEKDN
How it was run: as §1

[4] = target: T4, ERG (Homo sapiens, UniProt P11308 1-479)
T4 sequence: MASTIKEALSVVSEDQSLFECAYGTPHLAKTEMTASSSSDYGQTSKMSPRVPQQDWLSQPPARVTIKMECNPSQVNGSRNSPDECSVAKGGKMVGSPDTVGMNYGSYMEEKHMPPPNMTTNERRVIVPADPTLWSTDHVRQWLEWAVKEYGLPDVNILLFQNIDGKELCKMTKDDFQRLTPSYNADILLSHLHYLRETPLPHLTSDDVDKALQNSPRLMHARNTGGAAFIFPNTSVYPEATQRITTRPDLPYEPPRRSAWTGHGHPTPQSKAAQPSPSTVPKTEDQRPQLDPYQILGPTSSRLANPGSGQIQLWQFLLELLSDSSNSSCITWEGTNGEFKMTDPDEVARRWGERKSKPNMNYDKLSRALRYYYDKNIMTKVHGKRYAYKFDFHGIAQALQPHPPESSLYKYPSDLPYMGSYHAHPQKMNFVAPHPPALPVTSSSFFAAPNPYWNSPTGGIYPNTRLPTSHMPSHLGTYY
How it was run: as §1

[5] = target: ELF1 (Homo sapiens, UniProt P32519 1-619)
How it was run: as §1

[6] = target: T5, EHF (Homo sapiens, UniProt Q9NZC4 1-300)
T5 sequence: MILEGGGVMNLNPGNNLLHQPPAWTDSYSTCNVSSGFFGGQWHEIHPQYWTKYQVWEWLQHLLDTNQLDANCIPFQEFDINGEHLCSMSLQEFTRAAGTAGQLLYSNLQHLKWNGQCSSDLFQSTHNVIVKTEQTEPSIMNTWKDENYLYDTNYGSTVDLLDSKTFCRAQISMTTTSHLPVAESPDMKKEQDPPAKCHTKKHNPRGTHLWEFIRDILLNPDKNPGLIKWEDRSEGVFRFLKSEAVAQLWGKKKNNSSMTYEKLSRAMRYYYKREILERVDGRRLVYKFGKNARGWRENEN
How it was run: as §1

[7] = target: SPI1 (Homo sapiens, UniProt P17947 1-270)
How it was run: as §1

[8] = target: SPIB (Homo sapiens, UniProt Q01892 1-262)
How it was run: as §1

[9] = target: T6, ELK3 (Homo sapiens, UniProt P41970 1-407)
T6 sequence: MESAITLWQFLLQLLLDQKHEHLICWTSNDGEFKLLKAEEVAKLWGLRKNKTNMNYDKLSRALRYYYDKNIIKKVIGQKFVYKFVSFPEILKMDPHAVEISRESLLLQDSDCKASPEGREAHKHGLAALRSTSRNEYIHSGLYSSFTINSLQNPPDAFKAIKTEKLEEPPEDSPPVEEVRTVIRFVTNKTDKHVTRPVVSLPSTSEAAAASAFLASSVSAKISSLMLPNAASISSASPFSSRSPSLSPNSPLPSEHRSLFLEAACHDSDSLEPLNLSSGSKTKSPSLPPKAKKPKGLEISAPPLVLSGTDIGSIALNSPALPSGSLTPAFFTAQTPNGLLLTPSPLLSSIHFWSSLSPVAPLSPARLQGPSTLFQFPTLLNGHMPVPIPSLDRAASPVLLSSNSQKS
How it was run: as §1

[10] = target: T7, FEV (Homo sapiens, UniProt Q99581 1-238)
T7 sequence: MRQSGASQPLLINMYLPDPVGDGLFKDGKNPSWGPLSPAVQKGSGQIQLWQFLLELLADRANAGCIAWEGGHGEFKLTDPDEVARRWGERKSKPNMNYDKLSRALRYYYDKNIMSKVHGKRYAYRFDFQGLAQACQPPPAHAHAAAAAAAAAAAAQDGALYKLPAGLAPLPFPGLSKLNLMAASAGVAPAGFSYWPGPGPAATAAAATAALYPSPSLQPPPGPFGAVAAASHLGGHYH
How it was run: as §1

[11] = target: ETV5 (Homo sapiens, UniProt P41161 1-510)
How it was run: as §1

[12] = target: T8, SPIC (Homo sapiens, UniProt Q8N5J4 1-248)
T8 sequence: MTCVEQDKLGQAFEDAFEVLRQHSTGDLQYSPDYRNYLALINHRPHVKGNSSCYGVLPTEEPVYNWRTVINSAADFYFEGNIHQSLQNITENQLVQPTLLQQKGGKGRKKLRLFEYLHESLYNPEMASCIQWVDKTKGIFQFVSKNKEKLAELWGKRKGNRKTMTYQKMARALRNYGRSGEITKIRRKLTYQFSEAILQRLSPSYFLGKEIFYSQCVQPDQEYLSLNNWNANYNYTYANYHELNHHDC
How it was run: as §1

[13] = target: ELF4 (Homo sapiens, UniProt Q99607 1-663)
How it was run: as §1

[14] = target: T9, ELK4 (Homo sapiens, UniProt P28324-2 1-405)
T9 sequence: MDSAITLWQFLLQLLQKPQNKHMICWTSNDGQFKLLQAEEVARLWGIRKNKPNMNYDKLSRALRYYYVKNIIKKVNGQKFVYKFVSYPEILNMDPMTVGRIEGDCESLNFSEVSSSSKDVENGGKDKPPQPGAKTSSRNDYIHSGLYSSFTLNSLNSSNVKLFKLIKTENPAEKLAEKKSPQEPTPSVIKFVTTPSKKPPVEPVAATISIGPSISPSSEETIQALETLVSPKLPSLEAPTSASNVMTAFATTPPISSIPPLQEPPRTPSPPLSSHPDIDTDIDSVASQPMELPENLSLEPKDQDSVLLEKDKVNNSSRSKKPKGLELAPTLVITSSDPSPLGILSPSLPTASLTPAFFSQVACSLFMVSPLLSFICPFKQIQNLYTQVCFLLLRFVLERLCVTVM
How it was run: as §1

[15] = target: T10, ETV2 (Homo sapiens, UniProt O00321 1-342)
T10 sequence: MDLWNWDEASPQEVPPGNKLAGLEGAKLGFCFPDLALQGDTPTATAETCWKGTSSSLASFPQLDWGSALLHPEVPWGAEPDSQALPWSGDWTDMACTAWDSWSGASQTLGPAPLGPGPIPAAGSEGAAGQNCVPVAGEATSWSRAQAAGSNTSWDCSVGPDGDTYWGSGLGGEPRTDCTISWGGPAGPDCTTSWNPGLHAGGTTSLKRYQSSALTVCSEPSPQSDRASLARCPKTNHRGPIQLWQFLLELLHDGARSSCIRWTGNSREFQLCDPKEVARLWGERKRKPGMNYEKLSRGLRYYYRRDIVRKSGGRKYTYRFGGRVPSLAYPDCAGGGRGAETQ
How it was run: as §1

[16] = target: T11, ELF3 (Homo sapiens, UniProt P78545 1-371)
T11 sequence: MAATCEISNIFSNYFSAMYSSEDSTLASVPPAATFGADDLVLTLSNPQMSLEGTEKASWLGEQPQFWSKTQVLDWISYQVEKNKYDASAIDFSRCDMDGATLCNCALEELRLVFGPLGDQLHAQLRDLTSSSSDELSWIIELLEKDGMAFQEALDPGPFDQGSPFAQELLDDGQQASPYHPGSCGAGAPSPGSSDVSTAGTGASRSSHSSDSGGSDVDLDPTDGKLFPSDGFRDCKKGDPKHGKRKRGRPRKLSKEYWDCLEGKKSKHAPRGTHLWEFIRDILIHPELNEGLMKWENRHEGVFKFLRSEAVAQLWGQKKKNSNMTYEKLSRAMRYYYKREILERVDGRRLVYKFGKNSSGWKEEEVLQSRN
How it was run: as §1

[17] = target: ETV1 (Homo sapiens, UniProt P50549 1-477)
How it was run: as §1

Chain of ETV1 (P50549 whole entry): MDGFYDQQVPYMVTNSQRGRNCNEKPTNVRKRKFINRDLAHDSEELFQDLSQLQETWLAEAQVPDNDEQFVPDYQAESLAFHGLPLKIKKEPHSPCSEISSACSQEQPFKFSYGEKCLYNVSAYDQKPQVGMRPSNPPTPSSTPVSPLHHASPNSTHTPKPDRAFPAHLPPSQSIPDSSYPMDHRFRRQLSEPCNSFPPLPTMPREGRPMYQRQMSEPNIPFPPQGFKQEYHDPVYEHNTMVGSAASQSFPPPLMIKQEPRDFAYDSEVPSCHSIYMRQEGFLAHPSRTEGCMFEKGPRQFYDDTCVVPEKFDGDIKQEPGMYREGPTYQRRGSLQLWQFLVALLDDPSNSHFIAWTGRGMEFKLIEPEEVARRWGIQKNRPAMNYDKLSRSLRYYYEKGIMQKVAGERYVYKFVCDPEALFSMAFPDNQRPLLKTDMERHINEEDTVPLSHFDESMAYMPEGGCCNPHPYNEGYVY
Chain of ETV5 (P41161 whole entry): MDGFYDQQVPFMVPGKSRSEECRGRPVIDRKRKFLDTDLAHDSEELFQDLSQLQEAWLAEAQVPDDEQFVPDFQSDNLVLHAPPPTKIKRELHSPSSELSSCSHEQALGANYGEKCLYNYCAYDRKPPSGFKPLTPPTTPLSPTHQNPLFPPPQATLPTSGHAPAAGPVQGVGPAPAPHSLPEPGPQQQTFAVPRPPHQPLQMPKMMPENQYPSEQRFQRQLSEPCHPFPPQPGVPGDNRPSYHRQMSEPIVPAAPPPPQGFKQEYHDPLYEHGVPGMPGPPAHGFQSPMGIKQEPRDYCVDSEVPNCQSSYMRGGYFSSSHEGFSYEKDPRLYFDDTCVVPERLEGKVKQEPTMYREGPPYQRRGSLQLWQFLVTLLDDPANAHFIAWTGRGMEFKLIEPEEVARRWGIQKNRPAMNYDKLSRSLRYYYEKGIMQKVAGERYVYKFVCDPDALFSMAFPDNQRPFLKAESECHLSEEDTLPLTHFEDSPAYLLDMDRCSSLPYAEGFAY
Chain of ELF1 (P32519 whole entry): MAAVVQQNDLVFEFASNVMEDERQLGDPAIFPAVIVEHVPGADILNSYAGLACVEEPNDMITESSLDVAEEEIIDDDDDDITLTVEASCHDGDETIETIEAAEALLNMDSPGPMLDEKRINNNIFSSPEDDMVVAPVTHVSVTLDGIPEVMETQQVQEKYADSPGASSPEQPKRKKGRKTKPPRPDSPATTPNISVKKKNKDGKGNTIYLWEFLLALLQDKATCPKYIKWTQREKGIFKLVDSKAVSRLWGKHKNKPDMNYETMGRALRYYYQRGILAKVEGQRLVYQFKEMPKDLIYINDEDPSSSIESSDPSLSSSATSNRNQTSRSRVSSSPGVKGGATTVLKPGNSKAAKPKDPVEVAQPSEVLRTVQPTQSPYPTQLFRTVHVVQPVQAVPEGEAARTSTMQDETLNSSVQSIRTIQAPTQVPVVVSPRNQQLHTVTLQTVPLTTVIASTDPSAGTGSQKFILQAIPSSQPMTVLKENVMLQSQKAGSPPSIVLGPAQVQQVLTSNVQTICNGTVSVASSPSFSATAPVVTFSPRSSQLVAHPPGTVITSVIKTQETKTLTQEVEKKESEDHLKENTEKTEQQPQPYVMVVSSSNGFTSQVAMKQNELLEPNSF
Chain of SPIB (Q01892 whole entry): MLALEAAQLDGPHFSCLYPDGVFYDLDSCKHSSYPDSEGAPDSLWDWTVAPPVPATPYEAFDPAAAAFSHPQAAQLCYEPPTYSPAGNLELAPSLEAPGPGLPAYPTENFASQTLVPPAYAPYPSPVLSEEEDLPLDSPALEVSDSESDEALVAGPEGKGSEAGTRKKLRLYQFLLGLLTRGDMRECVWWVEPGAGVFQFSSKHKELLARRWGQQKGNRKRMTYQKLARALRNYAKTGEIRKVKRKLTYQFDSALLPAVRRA
Chain of ELF4 (Q99607 whole entry): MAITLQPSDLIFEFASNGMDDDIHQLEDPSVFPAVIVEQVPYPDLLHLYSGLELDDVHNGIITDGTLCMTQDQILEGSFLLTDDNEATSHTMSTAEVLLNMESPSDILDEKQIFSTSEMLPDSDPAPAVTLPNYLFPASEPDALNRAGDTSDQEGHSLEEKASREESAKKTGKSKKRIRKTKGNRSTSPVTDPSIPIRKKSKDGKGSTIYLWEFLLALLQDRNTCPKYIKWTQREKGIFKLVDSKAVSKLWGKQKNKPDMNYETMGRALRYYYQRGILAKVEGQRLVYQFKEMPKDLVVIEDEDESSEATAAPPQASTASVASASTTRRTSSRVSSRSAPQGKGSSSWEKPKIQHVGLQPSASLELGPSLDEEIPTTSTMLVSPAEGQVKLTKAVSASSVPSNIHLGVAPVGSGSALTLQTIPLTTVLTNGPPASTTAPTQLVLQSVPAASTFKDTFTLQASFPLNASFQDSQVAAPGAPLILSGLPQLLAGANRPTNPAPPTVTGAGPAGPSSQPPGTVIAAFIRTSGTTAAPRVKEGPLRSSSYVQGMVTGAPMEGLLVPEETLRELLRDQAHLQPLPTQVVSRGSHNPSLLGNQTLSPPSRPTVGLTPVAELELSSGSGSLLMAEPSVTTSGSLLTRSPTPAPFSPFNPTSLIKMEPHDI

Row | Sequence | binding signal [1] | binding signal [2] | binding signal [3] | binding signal [4] | binding signal [5] | binding signal [6] | binding signal [7] | binding signal [8] | binding signal [9] | binding signal [10] | binding signal [11] | binding signal [12] | binding signal [13] | binding signal [14] | binding signal [15] | binding signal [16] | binding signal [17]
1 | CACTCA | 1.06 fold enrichment (6-mer frequency, TF over GST control) | 1.17 fold enrichment (6-mer frequency, TF over GST control) | 1.25 fold enrichment (6-mer frequency, TF over GST control) | 1.16 fold enrichment (6-mer frequency, TF over GST control) | 1.24 fold enrichment (6-mer frequency, TF over GST control) | 1.19 fold enrichment (6-mer frequency, TF over GST control) | 1.08 fold enrichment (6-mer frequency, TF over GST control) | 1.21 fold enrichment (6-mer frequency, TF over GST control) | 1.19 fold enrichment (6-mer frequency, TF over GST control) | 1.16 fold enrichment (6-mer frequency, TF over GST control) | 1.09 fold enrichment (6-mer frequency, TF over GST control) | 1.3 fold enrichment (6-mer frequency, TF over GST control) | 1.18 fold enrichment (6-mer frequency, TF over GST control) | 1.17 fold enrichment (6-mer frequency, TF over GST control) | 1.27 fold enrichment (6-mer frequency, TF over GST control) | 1.17 fold enrichment (6-mer frequency, TF over GST control) | 1.1 fold enrichment (6-mer frequency, TF over GST control)
2 | GTTATG | 1.07 fold enrichment (6-mer frequency, TF over GST control) | 1.17 fold enrichment (6-mer frequency, TF over GST control) | 1.16 fold enrichment (6-mer frequency, TF over GST control) | 1.19 fold enrichment (6-mer frequency, TF over GST control) | 1.12 fold enrichment (6-mer frequency, TF over GST control) | 1.2 fold enrichment (6-mer frequency, TF over GST control) | 1.18 fold enrichment (6-mer frequency, TF over GST control) | 1.12 fold enrichment (6-mer frequency, TF over GST control) | 1.06 fold enrichment (6-mer frequency, TF over GST control) | 1.03 fold enrichment (6-mer frequency, TF over GST control) | 1.14 fold enrichment (6-mer frequency, TF over GST control) | 1.23 fold enrichment (6-mer frequency, TF over GST control) | 1.1 fold enrichment (6-mer frequency, TF over GST control) | 1.23 fold enrichment (6-mer frequency, TF over GST control) | 1.14 fold enrichment (6-mer frequency, TF over GST control) | 1.25 fold enrichment (6-mer frequency, TF over GST control) | 1.14 fold enrichment (6-mer frequency, TF over GST control)
